In PubChem BioAssay AID488899 (Broad Institute, 2010):
Screen size: about 330,000 compounds; about 2,800 (0.85%) were called active.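 The calls were made as follows: active = mean inhibition across replicates of 60% or more, whatever share of single replicates reaches that level; inconclusive = some that reach 60%, reason not given; inactive = mean inhibition across replicates below 60%.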 The sample as a whole holds a higher share of actives than the screen did.

Experiment: MITF transcriptional activity suppression – cell-based, SK-MEL-5, single point, luciferase, primary screen (AID 488899)
Details: SK-MEL-5 TRPM1 promoter luciferase, 24 h; at 12.5 µM; active compounds read high

Structure (SMILES)	inhibition
CC(C)OCCCNC(=O)CN1C(=O)/C(=C/c2ccccc2F)Oc2ccccc21	8.17% (inactive)
CCOc1ccc(NC(=O)CSc2nc3ccccc3c(=O)n2Cc2cccs2)cc1	9.83% (inactive)
COc1ccc(/C=C/C2=CC(C)(C)NC(=S)N2)c(OC)c1	10.5% (inactive)
O=C1CC(c2ccccc2)C(c2ccccc2)=NN1 (centres undefined)	5.8% (inactive)
O=C(CNCc1ccc(Cl)cc1)Nc1cccc(C(=O)O)c1	2.1% (inactive)
COc1cc(NC(=O)c2cncc(-c3ccc(C#N)cc3)c2)cc(C(=O)Nc2cccc(C(F)(F)F)c2)c1	71.3% (active)
COc1cc(OC)cc(-c2c(-c3cccs3)c3cc(-c4ccc(OC)cc4F)ccc3n2C)c1	13.6% (inactive)
O=C(/C=C/Sc1ncn[nH]1)c1ccc(Cl)cc1	90.5% (active)
COc1cc(C#Cc2ccc3cc(CCCO)oc(=O)c3c2)cc(OC)c1	-11.2% (inactive)
Cc1cc(C)n(CC(O)COc2ccc(C(C)(C)C)cc2)n1 (centres undefined)	-18.8% (inactive)
COc1cc2c(cc1OC)CN(CC(=O)Nc1ccc(F)cc1)CC2	4.57% (inactive)
CCN1C(=O)N[C@@H](c2ccccc2)C(C(=O)OC)=C1C	-9.9% (inactive)
CCOc1ccc(N/C=C/C(=O)c2ccccc2)cc1	8.94% (inactive)
COc1ccccc1OCCNc1cc(N2CCOCC2)ccc1[N+](=O)[O-]	-28% (inactive)
CC1C(C)N(C(=O)CCl)c2ccccc2N1C(=O)CCl (centres undefined)	91.3% (active)
Cc1cc(C(=O)N/N=C/c2ccccn2)c2ccccc2n1	-2.21% (inactive)
CCOc1ccc(NC(=O)CCC(=O)N/N=C/c2ccc([N+](=O)[O-])s2)cc1	62.8% (active)
CC1(C)N=C(N)NC(Nc2ccc(Cl)cc2)=N1	4.8% (inactive)
COC(=O)c1ccc(CN2CCC(CO)(Cc3ccc(OC)cc3)CC2)cc1	-13% (inactive)
CCCC(O)(c1ccccc1)C(c1ccccc1)c1ccccn1 (centres undefined)	4.1% (inactive)
CC1CN(C(=O)CCC(=O)NCCCN2CCC(Cc3ccccc3)CC2)c2cc(Cl)ccc2O1 (centres undefined)	81.8% (active)
CCOc1ccc(N(C)S(=O)(=O)c2cnc[nH]2)cc1	6.77% (inactive)
O=C(COC(=O)c1ccc([N+](=O)[O-])cc1Cl)NC(=O)c1ccccc1	-3.45% (inactive)
COc1cccc2sc(N(CCCN(C)C)C(=O)CCS(=O)(=O)c3ccccc3)nc12	31.1% (inactive)
